From PubChem BioAssay
Compounds with a hit are over-represented: about 4.5% of the library has one in this group of screens.
GAA850 FXN act – FXN promoter activators, primary screen, cell-based, luciferase luminescence, HEK293 lucGAA850 | HEK293 lucGAA850 FXN promoter luciferase reporter, 24 h; percent of 10 µM SAHA response | activation, % at 6 µM | hit rate 0.56% among 360,000;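 active = activation above the average of all compounds screened plus 3 SD, cutoff fixed separately per campaign, cut at about 7.5% in these data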;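 also: 0% = DMSO wells and 100% = 10 µM SAHA wells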
hgDAF-12 ag – H. glycines DAF-12 receptor agonists, primary screen, cell-based, luminescence, HEK293, GAL4 fusion, UAS-luciferase; HEK293 GAL4-hgDAF12 UAS-luciferase reporter, agonist luminescence; normalized to butyrate control; activation, % at 6.8 µM; hit rate 1.8% among 370,000; AID 687014, 2013;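 active = activation above a cutoff set at the mean of all screened compounds plus 3 SD, cut at about 10% in these data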;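 also: 0% = DMSO wells and 100% = sodium butyrate wells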
DAX1 inh-1 – DAX1 (NR0B1) inhibitors, primary screen, cell-based, HEK293, Gal4-DAX1, luciferase luminescence. inhibition, % at 6.75 µM. hit rate 0.99% among 340,000. HEK293 Gal4-DAX1 luciferase reporter;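 active = inhibition above the mean over all tested compounds plus 3 SD, cut at about 4.2% in these data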;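 also: 0% = DAX1-transfected cells with DMSO and 100% = empty-vector control cells with DMSO; inhibition shows as a rise in luminescence from relieved DAX1 repression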
Target sequence (P51843 207-470 limits assumed): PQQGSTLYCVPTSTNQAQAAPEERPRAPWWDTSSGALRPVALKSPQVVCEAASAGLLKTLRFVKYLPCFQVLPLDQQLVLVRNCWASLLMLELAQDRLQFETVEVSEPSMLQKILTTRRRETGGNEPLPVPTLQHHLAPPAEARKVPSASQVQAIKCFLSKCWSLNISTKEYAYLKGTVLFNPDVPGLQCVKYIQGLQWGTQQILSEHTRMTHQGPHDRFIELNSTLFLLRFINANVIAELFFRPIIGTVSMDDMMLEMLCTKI
DAX1 inh-2 – DAX1 (NR0B1) inhibitors on StAR promoter, primary screen, cell-based, luminescence, SF-1 (NR5A1), full-length DAX-1 | HEK293T StAR-luciferase reporter, SF-1/DAX-1 repression relief | inhibition, % at 6.8 µM | hit rate 1.1% among 370,000;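 active = inhibition above the mean over all tested compounds plus 3 SD, cut at about 3.6% in these data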;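 also: 0% = DAX-1 cells with DMSO and 100% = cells lacking DAX-1 with DMSO; higher inhibition means more luminescence from relief of DAX-1 repression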
ssDAF-12 act – S. stercoralis DAF-12 nuclear receptor activators, primary screen, cell-based, luminescence, HEK293, GRIP1 co-expression, lit1-tk-luc. Nuclear hormone receptor DAF-12 (Strongyloides stercoralis). HEK293 ssDAF-12/GRIP1 lit1-tk-luc reporter; % of 3 µM dafachronic acid response. activation, % at 6.8 µM. hit rate 1% among 370,000;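 active = activation above the mean over all tested compounds plus 3 SD, cut at about 0.9% in these data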;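 also: 0% = DMSO-only wells and 100% = 3 µM delta7-dafachronic acid wells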
hcDAF-12 act – H. contortus DAF-12 nuclear receptor activators, primary screen, cell-based, luminescence, HEK293, lit1-tk-luc reporter; HEK293 hcDAF-12 lit1-tk-luc reporter; 0% DMSO, 100% Δ7-dafachronic acid; activation, % at 6.8 µM; hit rate 1.4% among 370,000; AID 652067, 2013;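 active = activation above the mean of all tested compounds plus 3 SD, cut at about 5.5% in these data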;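 also: 100% = response to 3 µM Δ7-dafachronic acid high control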
Starred values were filed as active, the others as inactive; / = no result shown.

SMILES | GAA850 FXN act | hgDAF-12 ag | DAX1 inh-1 | DAX1 inh-2 | ssDAF-12 act | hcDAF-12 act
c1ccc(CNC2CC3CCC2C3)cc1 (stereo unspecified) | 1 | 4 | -1 | 0 | 0.9* | 0
CN(Cc1c(C(=O)N2CCCCCCC2)nc2ccc(Cl)cn12)C1CCOC1 (stereo unspecified) | 2 | 1 | 1 | 0 | -1 | -2
CC(=O)Nc1ccc(-c2ccnc3c2CC(C(=O)Nc2cccnc2)O3)cc1 (stereo unspecified) | -4 | 6 | / | -1 | -1 | -1
Cc1oc(-c2cc(F)cc(F)c2)nc1CN1CCSCC1 | 2 | 4 | -1 | 2 | -1 | 0
COc1ccc(CCNC(=O)Nc2ccc3c(c2)[C@]2(CC(=O)N(CC(C)C)C2c2ccccc2)C(=O)N3C)cc1OC (stereo partly specified) | / | -2 | / | 0 | -1 | -3
COc1ccc(-c2nnc3n2N=C(c2cccc([N+](=O)[O-])c2)CS3)cc1 | / | -1 | / | -3 | 0 | -1
NNC(=O)c1oc2ccccc2c1-n1cccc1 | 0 | 2 | 0 | 0 | 0 | -2
CN1[C@@H](Cc2ccccc2)COc2cccc(N3CCSCC3)c2S1(=O)=O | / | 0 | / | 0 | -1 | 3
CCCC(=O)OC12CCCN(C1)/C(=C/c1ccc(Cl)cc1)C2 (stereo unspecified) | / | 2 | / | 1 | -1 | -1
COc1ccc(N2CCCC2)c(NC(=O)COc2ccccc2Cl)c1 | 1 | 1 | 0 | 0 | 1.5* | 4
CCOc1ccc2ccccc2c1CNc1nnnn1CC | 1 | 2 | 4.9* | 0 | -1 | 0
Cc1ccc(CC(=O)Nc2nc3c(s2)CCCC3)cc1 | -4 | -6 | -2 | -1 | -1 | -1
COc1cc(/C=C(\C#N)C(=O)Nc2cccc(C(=O)O)c2)ccc1OCc1ccc(C)cc1 | 5 | 9 | 1 | 1 | 0 | 6.5*
CCC(C)(C)NC(=O)C1CCN(c2nc(OC)nc(OC)n2)CC1 | 0 | -3 | 6.1* | 0 | -1 | -1
COC(=O)c1ccc2c(=O)n(CCCCCC(=O)NC(C)C)c(=O)[nH]c2c1 | 2 | 4 | 0 | 1 | -2 | -1
CC(C)CNS(=O)(=O)CC1NCc2cc3c(cc21)OCO3 (stereo unspecified) | / | 0 | / | -1 | -1 | -2
O=C1NC(=S)S/C1=C\c1cc(Cl)ccc1Cl | 1 | 3 | 2 | 3.7* | -1 | 2
COC(=O)[C@]12C[C@H](CC(=O)NCc3ccc(OC)c(OC)c3)C(=O)N(Cc3cccc4ccccc34)C1=C[C@H](COCc1ccccc1)O[C@@H]2C | / | 0 | / | -1 | -2 | -5
CC1(C)CC(=O)C(c2c[nH]c3ccccc23)C(=O)C1 | 2 | 3 | 2 | 1 | 0 | 4
Cc1ncoc1C(=O)N1CCc2c([nH]c3ccccc23)C1C1CCCCC1 (stereo unspecified) | 3 | 8 | -1 | 1 | 1 | 6.1*
Cc1ccc(-c2nc3ccccc3n2C)o1 | 6 | 11* | 1 | 3.8* | 0 | 4
c1ccc(-c2nnc(-c3ccncc3)o2)cc1 | 5 | 3 | 0 | 1 | -1 | 2
O=S(=O)(CC1NCc2cc(F)ccc21)NCc1ccc(F)cc1 (stereo unspecified) | / | 0 | / | -1 | -1 | 1
O=C(NCCN1CCOCC1)c1ccccc1N1C(=O)[C@@H]2Cc3c([nH]c4ccccc34)C(c3ccc(F)cc3)N2C1=O (stereo partly specified) | -7 | -2 | 1 | 1 | 0 | 0
C[C@@H]1CN([C@@H](C)CO)C(=O)CCCn2nncc2CO[C@@H]1CN(C)C(=O)c1ccccc1 | 2 | 0 | 0 | 0 | -1 | -1
SMILES | GAA850 FXN act | hgDAF-12 ag | DAX1 inh-1 | DAX1 inh-2 | ssDAF-12 act | hcDAF-12 act
COc1ccc(S[C@]2(C(=O)NCC(C)C)CC(=O)N[C@@H]2c2ccc(OC)cc2)cc1 | / | 0 | / | 0 | -1 | 0
COc1ccc(C(=O)Nc2cc(C(=O)c3ccccc3)c(C)oc2=O)cc1 | 12* | 1 | -1 | 0 | -2 | 0
COc1ccc(NC(=S)NC(=O)C2CCCCC2)cc1 | 5 | 4 | 2 | 3.8* | -1 | 1
CCCCOCCCNC(=O)C[C@@H]1C(=O)N(CCc2ccc(Cl)cc2)C2=CCCC[C@]21C(=O)OCC | / | 2 | / | -2 | -1 | -3
CC(=O)Oc1ccc(Cn2cnc3cc4ccccc4cc32)cc1 | 1 | -1 | 0 | 0 | -1 | 0
CC(C)Cn1nc(NC(=O)c2cccs2)c2cc3ccccc3nc21 | 0 | 1 | 5.5* | 0 | -2 | -1
COc1cccc2cc(C(=O)Nc3cc(C)cc(C)c3)/c(=N/NS(=O)(=O)c3ccccc3)oc12 | 1 | 0 | 1 | -1 | -1 | 1
COc1ccc(-c2nc(-c3cccnc3)no2)cc1 | 4 | 11* | 1 | 3 | 1.3* | 5
CCN(CC)C(=O)CC[C@H]1CC[C@]2(CCCN(Cc3ccc(Br)cc3)C2)O1 | / | -1 | / | 0 | -2 | 0
Cc1ccc(C(=O)N/N=C\C=C\c2ccc(Br)cc2)cn1 | 2 | 1 | 0 | 0 | 1.0* | 6.5*
COc1ccc2oc(=O)c(C(=O)Nc3ccccc3C)cc2c1 | 4 | 12* | 3 | 2 | 0 | 4
COc1ccc(NC(=O)c2ccccc2NC(=O)CSc2ccc(C)cc2)cc1 | 2 | 3 | 1 | 1 | -1 | 5.9*
COC(=O)[C@]12C[C@H](CC(=O)NCCCN3CCCC3=O)C(=O)N(Cc3ccc(Cl)cc3Cl)C1=C[C@H](COCc1ccccc1)O[C@@H]2C | / | 0 | / | -1 | -1 | -3
COc1ccc2[nH]c(=O)c(CNc3cccc(C)c3)cc2c1 | 7 | 10 | 1 | 1 | 1.2* | 5.7*
CC(Sc1nnc(-c2ccc(OC(F)F)cc2)o1)C(=O)NCC1CCCO1 (stereo unspecified) | 0 | -2 | 0 | 1 | 1.1* | 2
COc1ccc(CC(=O)N(Cc2ccccc2)c2ccccc2C(=O)Nc2cc(OC)ccc2OC)cc1 | / | -1 | / | 0 | -1 | -3
Nc1c(C(=O)CSc2nc3ccccc3o2)c(=O)[nH]c(=O)n1C1CC1 | -6 | -6 | -2 | 4.4* | -1 | -2
Cc1ccc(-c2onc3ccc(C=O)cc23)cc1 | 6 | 13* | -3 | 1 | 0 | 0
CCOc1ccc(Cl)cc1CNc1nnnn1CC | 1 | -1 | 3 | 0 | -1 | -2
